Records with an inconclusive call do not appear. Activity calls are given as the source filed them. The calls were made as follows: active = hit-call score of the fitted dose curve at least 0.9, where 1 is the maximum; inconclusive = response in the unintended direction; inactive = score below 0.9.
These compounds were tested on Cytochrome P450 2C9 (Homo sapiens) (UniProt P11712) (assay: CLD_CYP2C9_24hr: CellzDirect (CLD) Gene Expression Assay for xenobiotic metabolism (CYP2C9) at 24 hours (AID 2283688)).
Description: CLD_24hr is a cell-based, multiplexed-readout assay that uses hepatocyte, a human liver primary cell, with measurements taken at 24 hours after chemical dosing in a 96-well plate.CLD_CYP2C9_24hr is one of 16 assay component(s) measured or calculated from the CLD_24hr assay. It is designed to make measurements of mRNA induction, a form of inducible reporter, as detected with chemiluminescence signals by Quantitative Nuclease Protection Assay (qNPA) technology.Data from the assay component CLD_CYP2C9_24hr was analyzed at the endpoint, CLD_CYP2C9_24hr, in the positive analysis fitting direction relative to DMSO as the negative control and baseline of activity. Using a type of inducible reporter, gain-of-signal activity can be used to understand changes in the reporter gene as they relate to the gene CYP2C9. Furthermore, this assay endpoint can be referred to as a primary readout. To generalize the intended target to other relatable targets, this assay endpoint is annotated to the cyp intended target family, where subfamily is xenobiotic metabolism.
Human hepatocyte cultures were treated daily for two consecutive days with fresh dosing solutions containing appropriate concentrations of the 320 ToxCast chemicals (chemical identities were blinded to CellzDirect and other ToxCast collaborators), vehicle control (0.2% DMSO), and positive control inducers as summarized in Table 1. Due to the large number of treatment groups and chemicals examined, the ToxCast chemicals were divided into two groups (spanning two independent cultures of hepatocytes from separate donor preparations (Hu778: ToxCast plates 1 and 2; Hu776: ToxCast plates 3 and 4). Each preparation of human hepatocyte cultures was treated with respective vehicle control, medium only control, set of six positive controls/reference chemicals for the five hepatic receptor pathways, and a subset of eight of the ToxCast chemicals (indoxacarb, pyrithiobac-sodium, norflurazon, cyhalofop-butyl, methomyl, thiram, acetochlor, and propiconazole). These replicate data, coupled with internal replicates designed within the blinded ToxCast chemical library, provided additional data to evaluate interindividual differences between hepatocyte preparations and their potential impact on chemical profiles.Cell morphology and integrity were evaluated using phase-contrast microscopy as an indicator of hepatocyte cell health (Tyson & Green, 1987). Cultures for each treatment group (i.e., media, vehicle [0.2% DMSO], positive control inducers [multiple concentrations], and the ToxCast chemicals [multiple concentrations]) were observed and cell morphology was assessed relative to vehicle control cultures at each harvest time point (0, 6, 24, or 48 h). […] Images were evaluated at the conclusion of the study to assess changes in cell integrity and account for the effects of chemical exposure on uncharacteristic changes in concentration-dependent gene expression profiles. The results from these determinations of apparent cytotoxicity were annotated (yes/no) alongside the corresponding qNPA data for reference.At the conclusion of each treatment period, hepatocyte cultures (96-well) were washed with 1 volume of HBSS, lysed by addition of 25 ul ArrayPlate lysis buffer (HTG, Tucson, AZ), and 70 ul/well of Denaturation Oil, denatured by incubation at 95C for 10 min, and frozen at approximately -70C until analysis by nuclease protection assay (qNPA) (Roberts et al., 2007). For qNPA analysis, cell lysates were thawed at 50C for approximately 30 min, qNPA probes were added, and samples were incubated at 95C for 10 min to begin the detection process by denaturing the target RNA, dissociating the duplexes and secondary structure hybridization. At the conclusion of the hybridization period, S1 nuclease reagent was added to each sample to digest all nonprotected nucleotides at 50C for 60-90 min. […]
In the case of `C=C(C)CN(CC)c1c([N+](=O)[O-])cc(C(F)(F)F)cc1[N+](=O)[O-]`, the outcome is reported as “inactive”.
With `CCOc1cc(C(C)(C)C)ccc1C1COC(c2c(F)cccc2F)=N1` (stereo not given) the outcome was “inactive”.
In the case of `CCN(CC)C(=O)C(C)Oc1cccc2ccccc12` (stereo not given), the outcome is reported as “inactive”.
For `COP(=O)(OC)O/C(C)=C/C(=O)N(C)C`, the outcome was “inactive”.
In the case of `COC(=O)c1c(C(F)F)nc(C(F)(F)F)c(C2=NCCS2)c1CC(C)C`, the outcome is reported as “inactive”.
`Nc1c(Cl)c(F)nc(OCC(=O)O)c1Cl` was tested, and the outcome was “inactive”.
`CC1(C)C(C(=O)OC(C#N)c2cccc(Oc3ccccc3)c2)C1(C)C` (stereo not given) was tested, and the outcome was “inactive”.
`CCOc1nc(F)cc2nc(S(=O)(=O)Nc3c(Cl)cccc3Cl)nn12` was tested, and the outcome was “inactive”.
`COCC(C)N(C(=O)CCl)c1c(C)csc1C` (stereo not given) was tested, and the outcome was “inactive”.
In the case of `CC(C)NC(=O)N1CC(=O)N(c2cc(Cl)cc(Cl)c2)C1=O`, the outcome is reported as “inactive”.
With `COCC(=O)N(c1c(C)cccc1C)C(C)C(=O)OC` (stereo not given) the outcome was “inactive”.
In the case of `CCSC(=O)N1CCCCCC1`, the outcome is reported as “inactive”.
In the case of `COc1cc(Cl)c(OC)cc1Cl`, the outcome is reported as “inactive”.
`CCNP(=S)(OC)O/C(C)=C/C(=O)OC(C)C` (stereo not given) was tested, and the outcome was “inactive”.
`Nc1c(Cl)c(Cl)nc(C(=O)O)c1Cl` was tested, and the outcome was “inactive”.
`C=CCOC(=O)C(C)(C)OC(=O)c1cc(-n2c(=O)cc(C(F)(F)F)n(C)c2=O)ccc1Cl` was tested, and the outcome was “inactive”.
For `OC(c1ccc(Cl)cc1)(c1ccc(Cl)cc1)C(Cl)(Cl)Cl`, the outcome was “inactive”.
With `CC(C)Oc1cccc(NC(=O)c2ccccc2C(F)(F)F)c1` the outcome was “inactive”.
For `COP(=S)(OC)SCn1nnc2ccccc2c1=O`, the outcome was “inactive”.
For `COc1cc(OC)nc(NC(=O)NS(=O)(=O)c2ncccc2OCC(F)(F)F)n1`, the outcome was “inactive”.
`CSC(=O)c1c(C(F)F)nc(C(F)(F)F)c(C(=O)SC)c1CC(C)C` was tested, and the outcome was “inactive”.
For `N#CN=C1SCCN1Cc1ccc(Cl)nc1`, the outcome was “inactive”.
`COC(=O)NC(=S)Nc1ccccc1NC(=S)NC(=O)OC` was tested, and the outcome was “inactive”.
With `CC(C)=CC1C(C(=O)OCc2coc(Cc3ccccc3)c2)C1(C)C` (stereo not given) the outcome was “inactive”.
`CC(C)C1(C)N=C(c2ncccc2C(=O)O)NC1=O` (stereo not given) was tested, and the outcome was “inactive”.
`COCc1cnc(C2=NC(C)(C(C)C)C(=O)N2)c(C(=O)O)c1` (stereo not given) was tested, and the outcome was “inactive”.
For `CCCC(=NOCC)C1=C(O)CC(CC(C)SCC)CC1=O` (stereo not given), the outcome was “inactive”.
`Cc1cnc(C2=NC(C)(C(C)C)C(=O)N2)c(C(=O)O)c1` (stereo not given) was tested, and the outcome was “inactive”.
With `CCOc1nc(C(Cl)(Cl)Cl)ns1` the outcome was “inactive”.
With `Clc1cccc(C(Cl)(Cl)Cl)n1` the outcome was “inactive”.
With `O=c1n(Cl)c(=O)n(Cl)c(=O)n1Cl` the outcome was “inactive”.
For `O=C(O)c1c(Cl)ccc2cc(Cl)cnc12`, the outcome was “inactive”.
With `O=C1C2CC=CCC2C(=O)N1SC(Cl)(Cl)Cl` (stereo not given) the outcome was “inactive”.
For `Nc1cnn(-c2ccccc2)c(=O)c1Cl`, the outcome was “inactive”.
With `CC(C)N1C(=O)N(c2ccccc2)CSC1=NC(C)(C)C` the outcome was “inactive”.
`CC(C)(C)C(=O)C(Oc1ccc(Cl)cc1)n1cncn1` (stereo not given) was tested, and the outcome was “inactive”.
`CN=C=S` was tested, and the outcome was “inactive”.
With `CC1(C)C(C=C(Cl)Cl)C1C(=O)OC(C#N)c1cccc(Oc2ccccc2)c1` (stereo not given) the outcome was “inactive”.
For `CC1(C)CCC(=Cc2ccc(Cl)cc2)C1(O)Cn1cncn1` (stereo not given), the outcome was “inactive”.
In the case of `CCNC(=O)NC(=O)C(C#N)=NOC`, the outcome is reported as “inactive”.

Source: PubChem BioAssay (EPA / NIEHS)
